# Compound activity from PubChem BioAssay.
# VP16 counter: inhibits Gal4-VP16 luciferase reporter, ROR gamma counter-screen; Drosophila S2 Gal4-VP16 UAS-luciferase, luminescence, 20 h; Potency, µM (titrated, usually from 53.6 µM), inactives show top-dose activity, negative = inhibition, usual class: inhibitors; 310,000 tested, 3.5% active; AID 2546;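 note: Gal4-VP16 expression switched on by copper sulfate through the metallothionein promoter; nearly all actives have a fitted effect of over 50% in size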
# RORgamma inh: ROR gamma (mouse) transcription inhibition. Potency, µM (titrated, usually from 53.6 µM), without a hit: at the top dose activity change, negative = inhibition, hits mostly inhibitors. 310,000 tested, 5.4% active. Drosophila S2 Gal4-RORgamma UAS-luciferase reporter, 20 h. AID 2551. P51450; note: nearly all actives have a fitted effect of over 60% in size
# Target sequence (P51450 whole entry, looked up, the tested form may be a part): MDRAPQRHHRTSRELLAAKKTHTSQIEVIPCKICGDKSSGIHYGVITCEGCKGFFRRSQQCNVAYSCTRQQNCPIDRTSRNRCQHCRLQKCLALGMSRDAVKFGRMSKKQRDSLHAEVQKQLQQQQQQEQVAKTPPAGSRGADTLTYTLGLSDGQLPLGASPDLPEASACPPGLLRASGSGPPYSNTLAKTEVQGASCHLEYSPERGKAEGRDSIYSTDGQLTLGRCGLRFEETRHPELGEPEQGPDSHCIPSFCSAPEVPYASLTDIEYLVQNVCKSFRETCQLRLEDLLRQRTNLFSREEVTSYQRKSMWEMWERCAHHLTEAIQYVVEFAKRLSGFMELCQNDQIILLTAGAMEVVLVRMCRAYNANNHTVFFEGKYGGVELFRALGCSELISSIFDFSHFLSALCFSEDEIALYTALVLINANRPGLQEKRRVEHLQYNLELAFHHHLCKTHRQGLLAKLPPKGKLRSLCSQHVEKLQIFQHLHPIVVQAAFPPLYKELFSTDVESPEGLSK
#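 Compounds are pin-transferred onto Drosophila Schneider cells expressing a copper-inducible Gal4–ROR gamma transactivation domain fusion. After 1 hr, copper sulfate is added to 700 uM final; luciferase is read 20 hr later.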
# Tau FP inhib: blocks human tau fibril formation measured by polarization; K18 P301L tau heparin fibrillization, Alexa594 FP, 6 h; Potency, µM (titrated, usually from 57.7 µM), for inactives: top-dose activity, negative = inhibition, actives largely listed as inhibitors; 280,000 tested, 0.39% active; AID 1468; note: nearly all actives have a fitted effect of over 55% in size
# Target sequence (P10636 561-689 P618L limits assumed): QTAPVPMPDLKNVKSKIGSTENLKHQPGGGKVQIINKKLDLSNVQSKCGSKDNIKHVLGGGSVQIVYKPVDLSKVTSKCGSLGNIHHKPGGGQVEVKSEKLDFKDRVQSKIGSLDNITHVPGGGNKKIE
#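 Steps: dispense K18 P301L tau (15 uM plus 0.24 uM Alexa 594 tracer, final) in pH 7 sodium acetate; add compound; add heparin (20 uM final); incubate 6 hr, 37 C; add ThT (30 uM final); after 1 hr ambient, read FP.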
# Tau fluor cs: counter-screen for tau fibril formation inhibitors; tau K18 P301L Alexa594 fluorescence, heparin fibrillization; 280,000 tested, 0.93% active; Potency, µM (doses to about 57.7 µM), without a hit: top-dose activity change, negative = decrease; note: nearly all actives have a fitted effect of over 55% in size
#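 Human K18 P301L tau (15 uM unlabeled plus 0.24 uM Alexa 594-labeled, final) in 100 mM sodium acetate pH 7 was mixed with compound and 20 uM heparin and incubated 6 hr at 37 C.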
# Tau fibril ThT: tau fibrillization inhibition (ThT binding); P10636; recombinant tau K18 P301L (four-repeat tau fragment), heparin-induced fibrillization, ThT fluorescence; Potency, µM (highest dose often 57.4 µM), inactives show at the highest dose activity, negative = inhibition, actives largely listed as inhibitors; 270,000 tested, 2.1% active; AID 1460; note: nearly all actives have a fitted effect of over 55% in size
#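 Tau K18 P301L fragment (15 uM unlabeled plus 0.24 uM Alexa 594-labeled) in 100 mM sodium acetate pH 7 with compound, fibrillization induced by 20 uM heparin for 6 hr at 37 C. Thioflavin T (30 uM) added, fluorescence read after 1 hr (ex 450, em 510 nm).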
# * marks the source's active call; other numbers are inactive results; ? = inconclusive; nt = no result shown; [ ] = remark or other dose. This is a sample that favours compounds with a hit; in the whole collection about 7.3% have one here. Calls come from the whole dose curve; as a rule, active = well fitted curve in the direction sought with a large enough effect; inconclusive = small, poorly fitted or top-dose-only effect, or another doubt; inactive = no such curve, though single readings can be large; an effect the other way counts as inactive or inconclusive. % is set by controls: 0 for no effect and ±100 for the full control effect; potency is the fitted concentration of half-maximal effect.
SMILES,VP16 counter,RORgamma inh,Tau FP inhib,Tau fluor cs,Tau fibril ThT
COc1ccc(-c2nc(=S)[nH][nH]2)cc1OC,-6%,-37%,3%,1%,-2%
Cc1cccn2cc(-c3ccc(Cl)cc3)nc12,?,5.6µM*,-2%,-9%,4%
COc1cccc(-c2ccc3c(N)c(C(=O)c4ccc(F)cc4)sc3n2)c1,nt,nt,?,3.2µM*[quencher],?
CN(c1ccccc1)c1ccc(/C=C(\CCC(=O)O)c2nc3ccccc3s2)cc1[N+](=O)[O-],-18%,12%,-21%,?,14µM*
Cc1[nH]n(-c2ncc(-c3ccccc3)s2)c(=O)c1C(c1ccc(Cl)cc1)C(C#N)C#N (centres undefined),?,?,?,?,14µM*
Cc1ccc(C)c(NC(=S)NNc2ccc(F)cc2F)c1,3.2µM*,?,nt,nt,nt
CC(=N)C1=C(O)CC(c2ccccc2)CC1=O (centres undefined),-3%,16%,nt,nt,nt
CC(=O)CSc1nc(-c2ccccc2)c(-c2ccccc2)o1,-9%,7%,nt,nt,nt
CC(=O)Nc1ccc(S(=O)(=O)N(C)Cc2ccccc2)cc1,25%,?,-9%,-8%,1%
CCOc1ccc(-n2ccn3c(CC(C)CC(=O)O)nnc3c2=O)cc1 (centres undefined),nt,nt,-5%,-13%,-16%
O=C1CC(SCc2nc3ccccc3[nH]2)C(=O)N1c1cccc(F)c1 (centres undefined),14µM*,10µM*,2%,-17%,?
Cc1nn(Cc2ccc(F)cc2)c2sc(C(=O)Nc3nccs3)cc12,?,11µM*,-1%,0%,12%
O=C1c2cccc([N+](=O)[O-])c2C(=O)N1CCO,-4%,1%,-3%,-5%,-5%
CCOc1ccc2c(c1)n([O-])c1c([n+]2=O)CCCC1,?,13µM*,?,-22%,20µM*
COc1ccc(-n2c(=S)[nH]c3sc(-c4ccccc4)cc3c2=O)c(OC)c1,7.1µM*,3.5µM*,3%,-18%,nt
CCOc1ccc(NC(=O)c2ccc(-c3cccc(Cl)c3C)o2)cc1,nt,nt,-10%,?,?
CC1=C(C(=O)OC(C)C)C(c2c[nH]c3ccccc23)n2ncnc2N1 (centres undefined),5%,-1%,5%,-14%,-12%
CCN(CC)c1ccc(N=Nc2ncn[nH]2)cc1,-26%,-29%,0%,-6%,13µM*
CCc1cc(C(=O)N=Nc2c(O)[nH]c3c(Br)cc(Br)cc23)c2ccccc2n1,-88%,?,-1%,?,7.1µM*
COC(=O)C1CC1C(NC(=O)[C@H]1CCCCN1)c1ccccc1 (some centres undefined),-11%,1%,4%,-9%,-1%
CCOC(=O)N1CCN(c2nc(N(c3ccccc3)c3ccccc3)nc(-n3ccnc3)n2)CC1,0%,8%,-7%,-14%,-22%
COC(=O)c1cc2oc3ccccc3c2n1CC(=O)Nc1ccc(C)cc1C,nt,nt,-2%,-4%,-9%
Cc1ccc(-n2c(CCc3ccccc3)nnc2SCC(=O)NCc2ccccc2)cc1C,?,?,3%,-9%,?
C/C(=N/NC(=O)C1COc2ccccc2O1)c1ccc(Br)s1 (centres undefined),-21%,?,-1%,?,nt
COc1ccccc1NC(=O)C1=C(C)Nc2nnnn2C1c1ccccc1OC (centres undefined),0%,0%,-2%,-4%,-11%
SMILES,VP16 counter,RORgamma inh,Tau FP inhib,Tau fluor cs,Tau fibril ThT
CCN(CC)c1ccc2c(c1)CCCN2,?,2.8µM*,?,?,25µM*
CCOC(=O)c1sc(NC(=S)NC(=O)c2ccccc2)c(C(=O)OCC)c1C,?,2.2µM*,?,2%,4%
CCCc1cnc2c(c1SCC(=O)Nc1ccccc1F)c(=O)n(C)c(=O)n2C,nt,nt,7%,2%,-6%
CN(C)C(=O)c1ccc(-c2ccc3ncnc(N4CCOCC4)c3c2)cc1,3%,7%,nt,nt,nt
COc1ccc(Nc2ccc3cc(S(=O)(=O)N4CCCC4)ccc3n2)cc1Cl,nt,nt,7%,2.8µM*[quencher],?
COc1cc2nc(=S)n3[nH]c(COc4ccccc4C)nc3c2cc1OC,0.4µM*,0.2µM*,-5%,-19%,-11%
O=C(NNC(=O)c1ccccc1O)c1ccc(Br)cc1,20µM*,11µM*,nt,nt,nt
Cc1ccc(-c2nc(CNC(=O)NC3CCCCC3)c(C)o2)cc1,nt,nt,4%,13%,4%
O=C(CCl)N1c2ccccc2OCC1c1ccccc1 (centres undefined),-12%,22%,3%,5%,12%
O=[N+]([O-])c1cc(Cc2ccccc2)cc(C=Nc2ccc(N3CCOCC3)cc2)c1O,-15%,?,?,?,10µM*
CCOc1ccccc1/C=N/NC(=O)c1cccc(S(=O)(=O)N2CCOCC2)c1,2%,1%,1%,-6%,-3%
CCS(=O)(=O)N1CCc2cc(C(=O)NCCc3ccc(OC)c(OC)c3)ccc21,nt,nt,-3%,-3%,-13%
CCSc1nc(-c2ccccc2)nc(C(Cl)Cl)n1,10µM*,1.3µM*,-15%,-10%,?
CC1(C)SC(=S)N(/N=C/c2cccnc2)C1N(O)C(=O)Nc1ccccc1 (centres undefined),6%,-11%,2%,-6%,nt
Cc1ccc(C)c(-n2c(SCC(=O)NCC3CCCO3)nnc2-c2ccoc2C)c1 (centres undefined),1%,3%,28µM*,-15%,?
O=C(Nc1cccc(F)c1)N1CC2(CCN(C(=O)c3ccncc3)CC2)C1,-2%,39%,nt,nt,nt
CCNS(=O)(=O)c1ccc(NC(=S)NCc2ccco2)cc1,-11%,15%,-8%,-10%,-9%
COc1ccc(Cn2c(SCC(=O)NCc3ccc(Cl)cc3)nc3ccsc3c2=O)cc1,nt,nt,0%,-8%,7%
O=C1/C(=C/c2cccs2)N=C(c2cccs2)N1Nc1ccccc1,-9%,32%,-14%,?,7.1µM*
O=C1OCCC1Sc1nnc(-c2ccc(O)cc2)o1 (centres undefined),2%,15%,-4%,-9%,-8%
CC1Cc2cc(S(=O)(=O)NCc3ccccc3Cl)ccc2N1C(=O)C1CCC1 (centres undefined),nt,nt,3%,-10%,-5%
COc1ccccc1NC(=O)c1oc2ccccc2c1NC(=O)COc1cccc(C)c1,nt,nt,-18%,-11%,16%
Cc1cc[n+](C2=C([O-])c3ccccc3C(=O)/C2=N\S(=O)(=O)c2cccs2)cc1C,11µM*,16µM*,-8%,-22%,?
O=C(CSc1ncc(-c2ccc(Cl)cc2)[nH]1)Nc1ccccc1F,nt,nt,-4%,14µM*[quencher],-22%
CN1CCN(C(=S)c2cn(CCOc3ccccc3)c3ccccc23)CC1,?,11µM*,4%,-22%,-14%
CC(C)[C@H]1COC(c2cccc([N+](=O)[O-])c2)=N1,-8%[96.6 µM],18%[96.6 µM],-6%[126 µM],-8%[126 µM],-5%[126 µM]
Cc1cc2ccccc2n1CCNC(=O)c1cccc(Cl)c1,nt,nt,3%,?,?
COC(=O)Cc1ccc2sc(-c3ccccc3)nc2c1,16µM*,?,-7%,-10%,-5%
